From PubChem BioAssay AID504832 (National Center for Advancing Translational Sciences (NCATS), 2011)
The campaign covered roughly 310,000 compounds. About 18,000 (5.8%) were called active. Roughly 22% stayed inconclusive and do not appear here. This is one part of a sample in which actives are shown more often than they occur. A number with no mark means an inactive call. The call rests on the fitted dose curve; in most records, active means well fitted inhibition curve with a large enough effect; inconclusive means small, poorly fitted or top-dose-only effect, or another doubt; inactive means no such curve, though single readings can be large or run the other way.

Assay: Primary qHTS for delayed death inhibitors of the malarial parasite plastid, 48 hour incubation
Conditions: P. falciparum luciferase growth in erythrocytes; series mostly up to 28.7 µM; activity change, negative = inhibition: at the top concentration
Summary of the method: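 Erythrocytes infected with P. falciparum carrying an integrated firefly luciferase reporter (2% hematocrit, 0.1% parasitemia final) were exposed to compounds in RPMI 1640 with 0.5% Albumax at 37 C, 5% CO2. Growth inhibition was scored as reduced luminescence.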
On the % scale 0 is the no-effect control and ±100 the full control effect; potency means the concentration at half of the fitted maximal effect.

| Structure (SMILES) | activity change, negative = inhibition | Potency |
| --- | --- | --- |
| CC(C)Oc1ccc(CCc2nnc(SCC(=O)O)n2-c2ccccc2)cc1 | 1.18% [at 5.75 µM] |  |
| Cc1ccccc1NC(=O)COc1cccc2c1CCNC2=O | -6.39% |  |
| Cc1cc(C)nc(-n2nc(C)cc2NC(=O)c2ccc(F)cc2F)n1 |  | 10.4 µM (active) |
| Cc1ccc2nc(-c3ccncc3)cc(C(=O)Nc3ccncc3)c2c1 |  | 13.1 µM (active) |
| COCCN(CCOC)C(=S)Nc1ccccc1Cl | 36.2% |  |
| O=C(NC(Nc1nc2ccc([N+](=O)[O-])cc2s1)(C(F)(F)F)C(F)(F)F)c1ccccc1 |  | 1.65 µM (active) |
| CCOc1ccc(NC(=O)CSc2nc3ccccc3c(=O)n2Cc2cccs2)cc1 | 0.231% |  |
| COc1ccc(C(=O)NCC(=O)N/N=C/c2ccc([N+](=O)[O-])s2)cc1OC | -25.4% |  |
| O=C(Nc1ccccn1)C1CCN(S(=O)(=O)c2ccc3c(c2)OCCO3)CC1 | 114% |  |
| O=C(CN1CCCCCC1)Nc1c(Cl)cc(Cl)cc1Cl | 54.7% |  |
| CCOC(=O)N1CCN(CC(=O)c2c(C)[nH]c3ccccc23)CC1 | -7.87% |  |
| NC(=O)c1oc2ccccc2c1NC(=O)Cc1ccccc1 | -26.8% |  |
| Cc1ccc(NC(=O)Cn2c(C)csc2=O)cc1 | 12.8% |  |
| COc1ccc(CN(C(=O)CSc2nnc(-c3ccc(OC)c(OC)c3)o2)c2ccc(F)cc2)cc1 |  | 9.28 µM (active) |
| COc1ccc(OCc2cc(C(=O)NCC3(C)COC3)no2)c(Cl)c1 | 36.9% |  |
| CCc1ccc(NC(=O)CN2CCC(C(=O)c3ccc(OC)cc3)CC2)cc1 | -21.6% |  |
| CSc1ccccc1NC(=O)COC(=O)CCCOc1ccc(C)cc1 | -20.5% |  |
| O=C(NC1C2CC3CC(C2)CC1C3)c1ccc(N2CCNCC2)c([N+](=O)[O-])c1 (stereo unspecified) | -9.91% |  |
| CCC(C)(C)n1nnnc1C(c1ccccc1OC)N1CCSCC1 (stereo unspecified) |  | 11.7 µM (active) |
| COc1cccc(NC(=O)CN2CCN(CC(=O)Nc3ccccc3Cl)CC2)c1 | -21.8% |  |
| CCOC(=O)N1CCN(Cc2nc(N)nc(Nc3ccc(C)cc3)n2)CC1 | 21.1% |  |
| CCOC(=O)c1csc(NC(=O)Nc2cccc(OC)c2)n1 | 77.8% |  |
| S=c1[nH]cc(-c2ccc(Cl)cc2)n1-c1ccccc1 |  | 1.85 µM (active) |
| COc1cc(CNCc2ccc(OC)c3ccccc23)cc(OC)c1OC | -29.2% |  |
| C/C(=N\NC(N)=S)c1ccncc1 |  | 3.29 µM (active) |
| O=C(C1CCCN(S(=O)(=O)c2ccccc2)C1)N1CCN(c2ccc(F)cc2)CC1 (stereo unspecified) |  | 13.1 µM (active) |

| Structure (SMILES) | activity change, negative = inhibition | Potency |
| --- | --- | --- |
| O=C(CSc1nccc(=O)[nH]1)Nc1ccc(N2CCOCC2)c(Cl)c1 | 23.8% |  |
| CCOC(=O)Cc1csc(NC(=O)CSc2nc(C)cc(=O)[nH]2)n1 | 4.44% |  |
| COc1ccccc1N1CCC(N2CCN(CC(C)(C)C)C(CCO)C2)CC1 (stereo unspecified) | -4.92% |  |
| CCOc1ccc(C(=O)NCC(=O)N2CCN(c3ccc(C(F)(F)F)cn3)CC2)cc1 | -12.7% |  |
| COc1ccc(C(=O)COC(=O)CNC(=O)c2cccs2)cc1Br | 12.2% |  |
| COc1ccc2cc(C(=O)O)n(CC(=O)c3ccccc3)c2c1 | 18.2% |  |
| Cc1ccc(C(C)C)c(OCCSc2nc3ccccc3n2CC(=O)O)c1 | -1.15% |  |
| O=C(Nc1nc2ccc([N+](=O)[O-])cc2s1)c1ccncc1 | -30.6% |  |
| Cc1ccc2occ(/C=N/NC(=O)c3ccccc3C)c(=O)c2c1 | 33.4% |  |
| Cc1nn(Cc2ccccc2)c(C)c1C(=O)NCCCN1CCCC1=O | 9.89% |  |
| COc1ccccc1CCNC(=O)c1c(C)nn(CC(C)C)c1Cl | 2.24% |  |
| N#Cc1c(Cl)nc(-c2cccnc2)nc1-c1ccccc1 | 0.537% |  |
| O=C(Nc1ccc(S(=O)(=O)Nc2ccccn2)cc1)c1ccccc1 | 16.3% |  |
| O=C(CCc1ccccc1)Nc1ccnn1C1CCN(Cc2ccc(OCCO)cc2)CC1 | -12.5% |  |
| CCOc1ccc(S(=O)(=O)Nc2cccc(C(=O)NCC3(N4CCCCC4)CCCCC3)c2)cc1 |  | 14.7 µM (active) |
| COc1ccc(NS(=O)(=O)c2ccc3oc(SCC(N)=O)nc3c2)cc1 | -1.65% |  |
| Cc1c(CCC(=O)N[C@@H](CC(C)C)C(=O)O)c(=O)oc2c(C)c3oc4c(c3cc12)CCCC4 |  | 2.33 µM (active) |
| COCCN1C(=O)N(c2ccc(Cl)cc2)C(=O)C1CC(=O)Nc1cc(OC)cc(OC)c1 (stereo unspecified) | -8.22% |  |
| CCCCN(C(=O)c1ccc(C)o1)c1c(N)n(CCCC)c(=O)[nH]c1=O | 29.6% |  |
| O=C(Nc1cccc(NC(=O)c2cccc(F)c2)c1)c1ccccc1 | 0% [at 0.00184 µM] |  |
| O=C(CN1CCOCC1)Nc1cc(Cl)ccc1Cl | 12.8% |  |
| CCOc1ccc(-c2nnc(-c3ccco3)o2)cc1 | -31.2% |  |
| CC(Oc1ccccc1)C(=O)Nc1oc(-c2ccco2)c(-c2ccco2)c1C#N (stereo unspecified) | 33.3% |  |
| COc1ccc(C(C)NC(=O)C2CCCC2)cc1 (stereo unspecified) | 3.5% |  |
| O=C(NCc1ccccc1)C1=C[C@H](C2CC2)C[C@H](OCc2ccc(CO)cc2)O1 | -0.787% |  |
